This passage reports outcome and AC50 results from PubChem BioAssay (EPA / NIEHS).

The source made the active and inactive calls. Rule for the calls: active = hit-call score of the fitted dose curve at least 0.9, where 1 is the maximum; inactive = score below 0.9.

Assay [1] in a line: ATG_CRE_CIS: Attagene CIS-FACTORIAL HepG2 Assay for human cAMP Responsive Element (CRE) binding protein 3 (AID 2282926). Conditions: HepG2 CRE cis-reporter, Attagene multiplexed mRNA; actives raise or lower the signal. A digest of the protocol: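 Induced reporter mRNA from a CRE cis element, measured in HepG2 among many multiplexed units at 24 h. Detection used RT-PCR plus capillary electrophoresis of fluorescent fragments; DMSO served as negative control.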

Assay [2] deals with CCAAT/enhancer-binding protein beta (Homo sapiens) (UniProt P17676). Briefly: ATG_C_EBP_CIS: Attagene CIS-FACTORIAL HepG2 Assay for human CCAAT/Enhancer Binding Protein (C/EBP) beta (AID 2282927). Conditions: HepG2 Attagene cis-factorial transcription factor reporter; actives raise or lower the signal. The essentials:
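HepG2 transiently transfected with multiplexed reporter units under cis-regulatory promoters reporting endogenous C/EBPb activity. After 24 h exposure, reporter mRNA assayed by RT-PCR, fluorescent labelling, HpaI digestion and capillary electrophoresis; bidirectional fitting versus DMSO.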

Assay [3] in a line: ATG_CMV_CIS: Attagene CIS-FACTORIAL HepG2 Assay for human CMV (Internal Marker) (AID 2282928).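 Note: endpoint acts as a background internal control marker rather than a target.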 The following applies: HepG2 CMV promoter reporter, transcription factor profiling; actives raise or lower the signal. A digest of the protocol: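 Reporter transcripts from transfected HepG2 cells are isolated after 24 h of chemical dosing, reverse-transcribed and amplified. Fragments labeled with 6-FAM are cut with HpaI and quantified by capillary electrophoresis; DMSO defines baseline.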

Assay [4] can be described thus: ATG_DR4_LXR_CIS: Attagene CIS-FACTORIAL HepG2 Assay for human Liver X Receptor (LXR), DR4 submotif (AID 2282929). Conditions: HepG2 Attagene DR4 cis-reporter, mRNA transcription; actives raise or lower the signal. The essentials: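 Transiently transfected HepG2 liver cells; cis-regulated reporters; 24 h dosing. RT-PCR plus CE read-out of reporter mRNA. DMSO baseline, bidirectional curve fitting.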

The target in assay [5] is Aryl hydrocarbon receptor (Homo sapiens) (UniProt P35869). The experiment in a line: ATG_Ahr_CIS: Attagene CIS-FACTORIAL HepG2 Assay for human Aryl Hydrocarbon Receptor (Ahr) (AID 2282930). The following applies: HepG2 AhR cis-factorial reporter transcription; actives raise or lower the signal. The essentials:
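HepG2 cells transiently transfected with cis-element-driven multiplexed reporter units; endogenous AhR activity read as reporter mRNA 24 h after dosing, via RT-PCR, 6-FAM labelling, HpaI digestion and capillary electrophoresis. Bidirectional fit relative to DMSO.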

Assay [6] in a line: ATG_AP_2_CIS: Attagene CIS-FACTORIAL HepG2 Assay for human Activator Protein 2 (AP-2) (AID 2282932). The following applies: HepG2 AP-2 cis-reporter, Attagene transcription factor profiling; actives raise or lower the signal. A digest of the protocol:
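Liver-derived HepG2 line, cis-reporter system measuring endogenous factors; 24 h dosing; reporter mRNA detected by fluorescent RT-PCR and capillary electrophoresis.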

The nature of assay [7]: ATG_BRE_CIS: Attagene CIS-FACTORIAL HepG2 Assay for human Bone Morphogenetic Protein (BMP) Response Element (BRE) (AID 2282933). Conditions: HepG2 BMP response element reporter, Attagene transcription factor profiling; actives raise or lower the signal. The essentials: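 Fluorescence-labelled reporter cDNA fragments, separated by capillary electrophoresis, gave the signal for this component of a 52-readout multiplex. HepG2 cells were transfected, exposed to chemicals for 24 h, and compared with DMSO using bidirectional fitting.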

The nature of assay [8]: ATG_AP_1_CIS: Attagene CIS-FACTORIAL HepG2 Assay for human Activator Protein 1 (AP-1) (AID 2282931). The following applies: HepG2 Attagene cis-factorial AP-1 reporter mRNA; actives raise or lower the signal. A digest of the protocol: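 We transfected HepG2 cells transiently with a set of cis-regulated reporter transcription units, dosed them for 24 h, and quantified reporter mRNA via RT-PCR and capillary electrophoresis, scoring gain or loss of signal relative to DMSO.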

The target of assay [9] is Retinoic acid receptor alpha (Homo sapiens) (UniProt P10276). Briefly: ATG_DR5_RAR_CIS: Attagene CIS-FACTORIAL HepG2 Assay for human Retinoic Acid Receptor Alpha (RARE), DR5 submotif (AID 2282934). The following applies: HepG2 Attagene cis-factorial RARE DR5 reporter, mRNA; actives raise or lower the signal. The essentials:
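HepG2 cells transiently transfected with multiplexed reporter units; DR5 cis-element drives reporter through endogenous transcription factors. After 24 h dosing, reporter mRNA quantified by RT-PCR, fluorescent labeling, HpaI digestion and capillary electrophoresis; bidirectional fitting versus DMSO.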

The AC50 is the concentration giving half of the maximal activity seen.

CCAAT/enhancer-binding protein beta (Homo sapiens), sequence (P17676 whole entry, looked up): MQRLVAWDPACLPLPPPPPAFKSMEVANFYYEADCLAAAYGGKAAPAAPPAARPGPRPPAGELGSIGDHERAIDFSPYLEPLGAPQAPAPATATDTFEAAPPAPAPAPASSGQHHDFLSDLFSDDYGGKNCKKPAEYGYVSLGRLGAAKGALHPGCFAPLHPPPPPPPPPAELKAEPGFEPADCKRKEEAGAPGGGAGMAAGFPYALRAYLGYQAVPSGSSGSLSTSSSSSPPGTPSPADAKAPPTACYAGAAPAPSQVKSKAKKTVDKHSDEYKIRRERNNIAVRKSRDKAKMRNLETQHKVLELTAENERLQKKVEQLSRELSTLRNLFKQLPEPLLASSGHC
Aryl hydrocarbon receptor (Homo sapiens), sequence (P35869 whole entry, looked up): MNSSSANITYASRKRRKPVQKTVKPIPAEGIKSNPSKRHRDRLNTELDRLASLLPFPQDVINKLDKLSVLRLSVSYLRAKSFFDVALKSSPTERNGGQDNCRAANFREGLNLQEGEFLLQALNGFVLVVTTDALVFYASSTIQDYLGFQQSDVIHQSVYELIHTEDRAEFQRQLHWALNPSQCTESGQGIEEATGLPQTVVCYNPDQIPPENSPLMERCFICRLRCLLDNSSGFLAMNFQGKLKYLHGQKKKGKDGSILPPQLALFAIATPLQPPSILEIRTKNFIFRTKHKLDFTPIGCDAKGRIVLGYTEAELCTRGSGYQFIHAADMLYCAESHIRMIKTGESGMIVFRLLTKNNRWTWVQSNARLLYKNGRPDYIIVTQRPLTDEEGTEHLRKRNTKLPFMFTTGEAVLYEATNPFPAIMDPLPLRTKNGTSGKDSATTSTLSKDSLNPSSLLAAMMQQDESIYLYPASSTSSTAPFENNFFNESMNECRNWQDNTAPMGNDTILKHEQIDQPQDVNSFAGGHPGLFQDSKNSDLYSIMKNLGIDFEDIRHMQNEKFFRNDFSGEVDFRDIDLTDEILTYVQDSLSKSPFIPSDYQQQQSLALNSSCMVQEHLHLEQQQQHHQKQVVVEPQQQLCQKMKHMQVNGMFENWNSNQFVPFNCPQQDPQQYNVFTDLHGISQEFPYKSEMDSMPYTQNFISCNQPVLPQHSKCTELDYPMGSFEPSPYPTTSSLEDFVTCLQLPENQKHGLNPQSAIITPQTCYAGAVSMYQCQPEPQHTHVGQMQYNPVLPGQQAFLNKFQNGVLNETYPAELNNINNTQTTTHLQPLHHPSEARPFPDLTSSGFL
Retinoic acid receptor alpha (Homo sapiens), sequence (P10276 whole entry, looked up): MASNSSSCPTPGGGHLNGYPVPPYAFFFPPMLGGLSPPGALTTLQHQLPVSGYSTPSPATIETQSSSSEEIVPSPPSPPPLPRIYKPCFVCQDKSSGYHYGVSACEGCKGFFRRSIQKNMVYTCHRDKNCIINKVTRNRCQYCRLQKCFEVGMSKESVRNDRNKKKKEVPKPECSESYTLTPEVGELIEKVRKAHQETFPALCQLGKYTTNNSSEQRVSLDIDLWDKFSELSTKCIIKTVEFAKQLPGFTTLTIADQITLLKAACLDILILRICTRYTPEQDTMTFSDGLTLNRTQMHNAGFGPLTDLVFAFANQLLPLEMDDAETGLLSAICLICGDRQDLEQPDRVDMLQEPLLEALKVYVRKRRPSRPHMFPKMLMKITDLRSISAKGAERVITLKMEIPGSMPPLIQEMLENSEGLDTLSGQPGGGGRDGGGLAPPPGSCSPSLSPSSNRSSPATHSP

On to `OCC=Cc1ccccc1`, for which the outcome in assay [1], in assay [2], in assay [3], in [4], in assay [6] and in [7] was inactive. Moreover, the AC50 in [5] is 50.1 µM (active).
For the compound `Nc1ccn([C@H]2CC[C@@H](CO)O2)c(=O)n1`, the compound was called inactive in assay [1], in assay [2], in assay [3], in assay [4], in [8] and in [6]. For the same compound, in [7], the call was inactive.
`CC(=O)OC/C=C(C)/C=C/C=C(C)/C=C/C1=C(C)CCCC1(C)C`: the result in assay [1], in [2], in assay [3], in assay [4], in assay [5] and in assay [6] was inactive. The outcome in assay [7] was inactive.
As for `CCCCCCCCSCc1cc(C)c(O)c(CSCCCCCCCC)c1`, the compound was classed as inactive in assay [1], in assay [2], in assay [3], in [4], in [5] and in [6]. In assay [7], the outcome was inactive.
In the case of `NC(=O)c1cnccn1`, the compound was classed as inactive in assay [1], in assay [2], in [3], in assay [4], in assay [5] and in assay [6]. Further, in [7], the call was inactive.
Turning to `CCCC1CCOC(C)S1` (stereo not drawn), the outcome in assay [1], in [2], in [3], in [4], in assay [5] and in assay [6] was inactive. The call in assay [7] was inactive.
As for `CC(C)C(=O)c1ccccc1`, the result in [1], in [2], in assay [3], in [4], in [5] and in assay [8] was inactive. Besides, the call in assay [6], in [7] and in assay [9] was inactive.
Turning to `COC(=O)C(C)Oc1ccc(Oc2ncc(C(F)(F)F)cc2Cl)cc1` (stereo not drawn), the compound was classed as inactive in assay [1], in assay [2], in [3], in assay [4] and in assay [6]. Moreover, the values for the AC50 in assay [5] and in [7] were 3.09 µM (active) and 149 µM (active), respectively.
Turning to `CC(C)(C)c1cccc(O)c1`, the call in assay [1], in [2], in assay [3], in [4], in [5] and in assay [6] was inactive. Besides, the result in [7] and in assay [9] was inactive.
On to `CCC(C)C1CCCCC1=O` (stereo not drawn), for which the compound was classed as inactive in assay [1], in assay [2], in [3], in [4], in [5] and in assay [6]. Also, the outcome in [7] and in assay [9] was inactive.
As for `CC(C)COC(=O)c1ccccc1O`, the compound was called inactive in assay [1], in assay [2], in assay [3], in assay [4], in assay [8] and in [6]. Further, in assay [7], the compound was called inactive.
For the compound `COc1ccc(OC)cc1`, the compound was called inactive in assay [1], in assay [2], in assay [3], in assay [4], in [5] and in assay [6]. Moreover, in assay [7], the call was inactive.
For `Cc1ccncc1`, the outcome in assay [1], in [2], in assay [3], in assay [4], in [5] and in assay [8] was inactive. In addition, the outcome in assay [6], in [7] and in [9] was inactive.
For the compound `ClCCOCCOCCCl`, the compound was classed as inactive in assay [1], in [2], in assay [3], in assay [4], in assay [5] and in [6]. In addition, the call in assay [7] and in assay [9] was inactive.
On to `O=C1CCC(=O)N1`, for which the compound was called inactive in [1], in assay [2], in assay [3], in assay [4], in assay [5] and in assay [6]. The compound was classed as inactive in [7].
`CCCCOC(=O)C(C)OC(=O)CCC` (stereo not drawn): the outcome in assay [1], in [2], in assay [3], in assay [4], in assay [5] and in assay [6] was inactive. The call in [7] and in [9] was inactive.
For the compound `CC(CO)c1ccccc1` (stereo not drawn), the outcome in assay [1], in [2], in assay [3], in [4], in assay [5] and in assay [6] was inactive. Further, the outcome in assay [7] was inactive.
As to `CC(C)CCOC(=O)CC(C)C`, the outcome in assay [1], in [2], in assay [3], in [4], in [5] and in assay [6] was inactive. Further, the compound was classed as inactive in assay [7].
With `C=C(C)C(N)=O`, the compound was classed as inactive in [1], in assay [2], in assay [3], in assay [4], in assay [5] and in assay [6]. Besides, the compound was called inactive in [7] and in [9].
For `CC(C)CCCC(C)(C)O`, the compound was called inactive in assay [1], in assay [2], in assay [3], in assay [4], in [5] and in assay [6]. Besides, in [7], the compound was classed as inactive.
On to `NC(N)=S`, for which the outcome in assay [1], in assay [2], in assay [3], in assay [4], in assay [5] and in [6] was inactive. Further, the call in assay [7] was inactive.
Consider `C/C=C(\C)C(=O)OC/C=C(\C)CCC=C(C)C`, for which the compound was called inactive in assay [1], in assay [2], in [3], in [4], in [5] and in assay [6]. The compound was called inactive in assay [7] and in assay [9].
Regarding `NNC(=O)OCc1ccccc1`, the compound was classed as inactive in [1], in assay [2], in [3], in [4], in [5] and in assay [6]. For the same compound, the outcome in [7] and in [9] was inactive.
`CCCCOCCOCCO`: the call in assay [1], in assay [2], in assay [3], in assay [4], in assay [5] and in assay [6] was inactive. Further, the compound was classed as inactive in assay [7] and in assay [9].
For the compound `CCCCCCOc1ccc(O)cc1`, the outcome in assay [1], in assay [2], in [5], in [8], in assay [6] and in assay [7] was inactive. Besides, the outcome in assay [9] was inactive. Moreover, the AC50 in assay [3] was 33.4 µM (active); in [4] it was 44.1 µM (active).
Turning to `CC(C)=CC(=O)O`, the compound was classed as inactive in [1], in assay [2], in [3], in [4], in [8] and in [6]. Besides, the outcome in assay [7] was inactive.
For the compound `CC(O)CN` (stereo not drawn), the compound was called inactive in [1], in assay [2], in assay [3], in assay [4], in [8] and in assay [6]. The call in assay [7] and in assay [9] was inactive.
As for `CC1=CCC(C(C)C)=CC1`, the outcome in [2], in assay [3], in assay [4], in [5], in [8] and in assay [6] was inactive. The compound was classed as inactive in assay [7].
On to `CCCCCC#CC(=O)OC`, for which the outcome in assay [2], in [3], in assay [4], in assay [5], in assay [8] and in [6] was inactive. The outcome in assay [7] was inactive.
In the case of `CC1(C)CC(N)CC(C)(CN)C1` (stereo not drawn), the outcome in assay [1], in assay [2], in assay [3], in [4], in [6] and in [7] was inactive. Moreover, the compound was classed as inactive in assay [9].
Consider `CCCCCCCCOC(=O)c1ccc(O)cc1`, for which the result in assay [1], in assay [2], in [3], in assay [4], in assay [8] and in assay [6] was inactive. The result in assay [7] and in [9] was inactive.
